LmPK inhibitor: blocks Leishmania mexicana pyruvate kinase activity. Q27686. purified LmPK, Kinase-Glo ATP luminescence, 1 h. Potency, µM (doses to about 57.5 µM), inactives show at the top dose activity change, negative = inhibition, actives largely listed as inhibitors. 0.37% of 290,000 active. AID 1721; further: potency means the concentration at half of the fitted maximal effect; on the % scale 0 is the no-effect control and ±100 the full control effect
Target sequence (Q27686 whole entry, looked up): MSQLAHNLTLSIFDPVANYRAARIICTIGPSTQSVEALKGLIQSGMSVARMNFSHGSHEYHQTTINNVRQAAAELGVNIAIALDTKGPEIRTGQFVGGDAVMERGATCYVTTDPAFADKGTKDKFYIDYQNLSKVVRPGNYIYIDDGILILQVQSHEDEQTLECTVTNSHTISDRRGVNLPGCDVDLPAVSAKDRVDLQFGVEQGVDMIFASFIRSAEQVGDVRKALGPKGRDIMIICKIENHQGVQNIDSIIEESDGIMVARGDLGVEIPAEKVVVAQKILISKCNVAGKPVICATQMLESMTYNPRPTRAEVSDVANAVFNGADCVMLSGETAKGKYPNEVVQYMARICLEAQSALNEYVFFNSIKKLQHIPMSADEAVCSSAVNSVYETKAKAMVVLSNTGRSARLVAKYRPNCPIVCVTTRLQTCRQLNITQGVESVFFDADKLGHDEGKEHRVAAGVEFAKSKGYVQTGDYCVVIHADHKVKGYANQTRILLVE
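Purified LmPK (0.1 nM) with 0.5 mM PEP and 0.1 mM ADP in imidazole buffer pH 7.2 with MgCl2/KCl, 1 h at room temperature. ATP formed was read by luciferase luminescence and normalized to no-enzyme and uninhibited controls.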
Sm TGR inh: inhibitors of Schistosoma mansoni thioredoxin glutathione reductase; Q962Y6; purified TGR, DTNB reduction, TNB absorbance 405 nm; Potency, µM (doses to about 114 µM), for the others: at the top dose activity change, negative = inhibition, actives largely listed as inhibitors; 3% of 360,000 active; AID 485364; further: potency means the concentration at half of the fitted maximal effect; on the % scale 0 is the no-effect control and ±100 the full control effect; nearly all actives have a fitted effect of over 60% in size
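First, TGR (20 nM dispensed) and NADPH were mixed with compound. Second, a 15 min room-temperature incubation followed. Third, further NADPH and then DTNB were added to start the reaction. Finally, TNB absorbance was monitored kinetically.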
Shiga toxin inh: blocks Shiga toxin action in Vero cells. Vero cells, Shiga toxin protein synthesis inhibition reporter. inhibition, % at 38.7 µM. 9.2% of 290,000 active. AID 2315; in the data active means inhibition mostly above about 28%, no sharp cut-off; inactive means mostly below about 43%; further: 0% is about no effect
Cycloheximide cs: counter-screen hit for Shiga toxin inhibitors, cycloheximide; 12% of 300,000 active; cell reporter, cycloheximide protein synthesis inhibition counterscreen; max response, %; in the data active means max response mostly above about 13%, no sharp cut-off; inactive means mostly below about 14%; further: read at 38.3 µM for the half of the compounds with a filed dose; 0% is about no effect
Tb PYK inh: blocks Trypanosoma brucei pyruvate kinase; Q57TT1; TbPYK enzyme, Kinase-Glo Plus ATP luminescence, 45 min; Potency, µM (doses to about 76.8 µM), for inactives: top-dose activity, negative = inhibition, actives largely listed as inhibitors; 0.12% of 410,000 active; further: potency means the concentration at half of the fitted maximal effect; on the % scale 0 is the no-effect control and ±100 the full control effect; nearly all actives have a fitted effect of over 50% in size
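Luminescent Kinase-Glo Plus end-point after 45 min room-temperature reaction of T. brucei pyruvate kinase started with 130 uM ADP (final). Buffer TEA 50 mM pH 7.2 with KCl, MgCl2, BSA, Tween-20; titration-based qHTS with fitted concentration-effect curves.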
Giardia FBPA inh: inhibitors of Giardia lamblia fructose-1,6-bisphosphate aldolase | AID 2451 | purified Giardia FBPA | Potency, µM (top dose mostly 59.6 µM), without a hit: at the top dose activity, negative = inhibition, actives largely listed as inhibitors | A8B2U2 | 0.71% of 290,000 active; further: potency means the concentration at half of the fitted maximal effect; on the % scale 0 is the no-effect control and ±100 the full control effect; nearly all actives have a fitted effect of over 55% in size
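Giardia FBPA (40 nM reagent) was preincubated 10 min at RT with compound (up to 57.5 uM final), then substrate plus GAPDH/TPI/NAD/arsenate coupling system with diaphorase/resazurin was added; resorufin fluorescence (525/598 nm) was read after 20 min.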
The depositor's hits bear a star; u = inconclusive; x = no result shown; [ ] = dose if it differs, or a comment. This is one part of a sample in which hits are shown more often than they occur. Unless noted, the call rests on the fitted dose curve; in most records, active means well fitted curve in the direction sought with a large enough effect; inconclusive means small, poorly fitted or top-dose-only effect, or another doubt; inactive means no such curve, though single readings can be large; an effect the other way counts as inactive or inconclusive.

SMILES	LmPK inhibitor	Sm TGR inh	Shiga toxin inh	Cycloheximide cs	Tb PYK inh	Giardia FBPA inh
CCOC(=O)N1CCN(S(=O)(=O)c2ccc(C(=O)N(CCN(C)C)c3nc4ccc(Cl)cc4s3)cc2)CC1	-3%	-1%	110*	27*	5%	x
CCCN1CCC(=O)N([C@H](CSc2ccc(OC)cc2)Cc2ccccc2)CC1	2%	20µM*	-6	-1	4%	2%
Cc1nn(C)c(C)c1NC(=S)Nc1ccc(S(=O)(=O)Nc2ncccn2)cc1	1%	1%	-4	-1	-1%	u
COc1cc(/C=C2\CCc3c2nc2ccccc2c3C(=O)O)cc(OC)c1OC	6%	u	17	5	0%	-12%
Nc1ccccc1C(=O)OCC(=O)N1CCc2ccccc21	-2%	1%	79*	39*	3%	0%
CCCOc1cccc(C(=O)NCCNC(=O)c2ccco2)c1	2%	-1%	47	-4	5%	9%
CCOC(=O)N1C2=NC(C(=O)OC)=C(C(=O)OC)[C@@H]3N(C)c4ccccc4[C@]23C[C@H]1C(=O)OC	-7%[11.5 µM]	19%	-1	23*	4%	8%[12.9 µM]
CC1CCCC(NC(=O)COC(=O)c2ccccc2[N+](=O)[O-])C1C (stereo not given)	4%	3%	83*	30*	-2%	2%
CN(Cc1ccon1)C(=O)CC1C(=O)NCCN1Cc1ccc(Cl)c(F)c1 (stereo not given)	-5%	35µM*	-15	-3	-8%	x
COc1cc(OC)c2c(=O)c(-c3ccccc3)coc2c1	x	x	x	x	x	-4%
O=C(Nc1cccc(C(F)(F)F)c1)Nc1cc(Cl)ccc1C(=O)O	x	x	4	9	x	1%
CCCC(=O)Nc1ccc(-c2nc3cc(C)c(C)cc3o2)cc1	-4%	3%	119*	35*	-1%	8%
CCOc1ccc(NC(=O)CN2C(=O)COc3ccc(S(=O)(=O)NC4CCCC4)cc32)cc1	x	-1%	x	x	-8%	x
CN1C(=O)C2(Oc3ccccc3C3CC(c4ccccc4)=NN32)c2ccccc21 (stereo not given)	-4%	u	78*	28*	-25%	-20%
NC(c1ccccc1)c1csc(Nc2cc(Oc3ccccc3)ncn2)n1 (stereo not given)	x	x	x	x	-4%	x
CCOc1ccc(NC(=O)CSc2ncc(-c3ccc(F)cc3)n2Cc2ccco2)cc1	-1%	-19%	8	11	-6%	-7%
COc1ccc(C2=Nn3c(nnc3-c3cccc(OC)c3OC)SC2)c(OC)c1	x	x	-6	-2	x	7%
Cc1c(C(=O)OCC(=O)N2C(C)CCCC2C)oc2ccccc12 (stereo not given)	1%	2%	96*	50*	-8%	x
CCOC(=O)Cn1cncc1-c1ccc([N+](=O)[O-])cc1	2%	-2%	84*	72*	-13%	-13%
Nc1ccccc1C(=O)NN=Cc1cccc([N+](=O)[O-])c1	x	x	x	x	-9%	x
O=C(N[C@H]1CC1c1ccccc1)c1ccc([N+](=O)[O-])cc1 (stereo not given in full)	-10%	-3%	112*	46*	-1%	-2%
COc1ccc(/C=C2/C(=O)NC(=O)N(c3ccc(C)c(C)c3)C2=O)cc1CN1C(=O)c2ccccc2C1=O	2%	u	-9	-4	u	1%
C[C@H]1Cc2c(COc3ccccc3)nc3c(c2CO1)CN(S(=O)(=O)c1ccc(C#N)cc1)CC3	-3%[11.5 µM]	x	x	x	x	3%[12.9 µM]
CCOC(=O)COc1ccc2c(C#N)c3ccccn3c2c1	5%	x	-2	-3	-1%	5.6µM*
O=C(Nc1ccccc1C(F)(F)F)c1cc(-c2cccc(O)c2)on1	0%	3%	27	20*	-11%	2%
SMILES	LmPK inhibitor	Sm TGR inh	Shiga toxin inh	Cycloheximide cs	Tb PYK inh	Giardia FBPA inh
OCCN=C1CCCc2c1[nH]c1ccc(Br)cc21	6%	-3%	12	6	-4%	-5%
Cc1nc(SCC(=O)Nc2ccc(OCc3ccccc3)cc2)n[nH]1	0%	5%	58*	24*	0%	-7%
COc1ccc2c(c1)CCc1c(C(=O)N3CCOCC3)noc1-2	-2%	-2%	74*	31*	-9%	13%
COc1ccc(C2Nc3ccccc3C(=O)N2c2ccc(C)cc2)cc1COc1ccccn1 (stereo not given)	-3%	-4%	65	37*	3%	-9%
O=[N+]([O-])c1cccc(-c2ccc(/C=N/NC(=S)Nc3cccc(F)c3)o2)c1	0%	5%	10	1	-5%	9%
COCCNC(=O)C1(S(=O)(=O)c2ccccc2)CC=CC1	-2%	3%	25	13*	-10%	3%
CCCc1cc(OC)c2c(c1)OCO2	x	x	x	x	x	-6%

Screens from PubChem.
